Results published in PubChem BioAssay (EPA / NIEHS).
Inconclusive results are not listed. The source made the active and inactive calls. Rule for the calls, unless noted: active = hit-call score of the fitted dose curve at least 0.9, where 1 is the maximum; inactive = score below 0.9.

Legend:
[1] = target: Myc proto-oncogene protein (Homo sapiens) (UniProt P01106); assay: ATG_Myc_CIS: Attagene CIS-FACTORIAL HepG2 Assay for human Myelocytomatosis (Myc) Proto-Oncogene Transcription Factor (AID 2282990); conditions: HepG2, Attagene cis-reporter transcription factor activity; actives raise or lower the signal
Chain of Myc proto-oncogene protein (Homo sapiens) (P01106 whole entry, looked up, the tested form may be a part): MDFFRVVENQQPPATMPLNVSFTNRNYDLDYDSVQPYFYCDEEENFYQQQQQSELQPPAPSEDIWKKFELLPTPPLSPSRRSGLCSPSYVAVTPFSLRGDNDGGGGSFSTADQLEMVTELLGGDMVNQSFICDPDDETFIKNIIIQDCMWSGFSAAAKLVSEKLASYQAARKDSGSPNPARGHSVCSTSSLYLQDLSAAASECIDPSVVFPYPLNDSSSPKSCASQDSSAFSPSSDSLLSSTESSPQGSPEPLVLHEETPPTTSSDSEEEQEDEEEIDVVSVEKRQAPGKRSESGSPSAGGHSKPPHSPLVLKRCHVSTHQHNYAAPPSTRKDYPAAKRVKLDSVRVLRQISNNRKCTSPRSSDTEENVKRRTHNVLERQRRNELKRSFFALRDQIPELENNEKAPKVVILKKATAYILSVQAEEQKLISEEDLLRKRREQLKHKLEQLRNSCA
Summary of the method: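 After 24 h chemical treatment of HepG2 cells carrying multiplexed cis-regulated reporter constructs, reporter transcripts quantified by RT-PCR and capillary electrophoresis of fluorescent fragments. Gain or loss fitted against DMSO baseline.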

[2] = ATG_NF_kB_CIS: Attagene CIS-FACTORIAL HepG2 Assay for human Nuclear Factor Kappa B (NF-kB) (AID 2282991); conditions: HepG2 Attagene cis-factorial NF-kB reporter mRNA; actives raise or lower the signal
Summary of the method: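 Fluorescence of labelled RT-PCR products separated by capillary electrophoresis gives reporter mRNA levels from transfected HepG2 cells exposed 24 h; values are fitted in both directions relative to DMSO.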

[3] = ATG_NRF2_ARE_CIS: Attagene CIS-FACTORIAL HepG2 Assay for human Nuclear Factor Erythroid 2 Related Factor 2 (NFR2) response to Antioxidant Response Elements (ARE) (AID 2282992); conditions: HepG2 Attagene ARE/NRF2 reporter, transcription factor activity; actives raise or lower the signal
Summary of the method: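 HepG2 cells transiently transfected with multiplexed cis-regulated reporter transcription units measure endogenous transcription factor activity. Reporter mRNA at 24 h is quantified by RT-PCR, fluorescent labelling and capillary electrophoresis, with bidirectional fitting relative to DMSO.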

[4] = ATG_Oct_MLP_CIS: Attagene CIS-FACTORIAL HepG2 Assay for human Octamer-Binding Transcription Factor (Oct) (AID 2282993); conditions: HepG2 Attagene cis-factorial Oct reporter, mRNA; actives raise or lower the signal
Summary of the method: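 Readout is reporter transcript level from RT-PCR with fluorescent primer extension and capillary electrophoresis, fitted in both directions against DMSO. Transfected HepG2 reporter units report endogenous factor activity after 24 h dosing.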

[5] = target: Cellular tumor antigen p53 (Homo sapiens) (UniProt P04637); assay: ATG_p53_CIS: Attagene CIS-FACTORIAL HepG2 Assay for human p53 Transcription Factor (AID 2282994); conditions: HepG2 p53 cis-element reporter, Attagene mRNA; actives raise or lower the signal
Chain of Cellular tumor antigen p53 (Homo sapiens) (P04637 whole entry, looked up): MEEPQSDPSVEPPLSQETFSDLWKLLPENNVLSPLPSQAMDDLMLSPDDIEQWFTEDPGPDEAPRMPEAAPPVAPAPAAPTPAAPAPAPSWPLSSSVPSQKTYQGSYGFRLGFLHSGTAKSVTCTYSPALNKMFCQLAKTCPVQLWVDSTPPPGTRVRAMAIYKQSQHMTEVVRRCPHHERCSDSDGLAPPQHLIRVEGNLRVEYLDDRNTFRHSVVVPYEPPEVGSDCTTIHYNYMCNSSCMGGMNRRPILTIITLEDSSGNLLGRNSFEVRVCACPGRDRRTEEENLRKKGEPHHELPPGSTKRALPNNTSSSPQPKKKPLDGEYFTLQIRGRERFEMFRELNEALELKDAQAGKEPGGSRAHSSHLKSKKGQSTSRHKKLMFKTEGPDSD
Summary of the method: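 HepG2 cells transiently transfected with multiplexed cis-regulated reporter transcription units read endogenous TF activity. After 24 h compound exposure, reporter mRNA was quantified by RT-PCR, fluorescent labelling, HpaI digestion and capillary electrophoresis; bidirectional fits versus DMSO baseline.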

[6] = BSK_3C_TissueFactor: BioMAP Diversity Plus: 3C Assay for Tissue Factor Biomarker Activity (AID 2282997); conditions: BioMAP 3C HUVEC, tissue factor biomarker readout; actives raise or lower the signal
Summary of the method: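 Values derive from bidirectional curve fitting against DMSO of Tissue Factor ELISA signals, taken 24 h after dosing primary human umbilical vein endothelial cells.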

[7] = BSK_3C_uPAR: BioMAP Diversity Plus: 3C Assay for Urokinase-type plasminogen activator receptor (uPAR) Biomarker Activity (AID 2282998); conditions: BioMAP 3C HUVEC, uPAR biomarker ELISA; actives raise or lower the signal
Summary of the method: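 Cell-surface uPAR on HUVEC (3C system) read by ELISA at 24 h post-treatment, with DMSO as baseline and fitting in both directions. Parallel cultures stained with SRB to flag overt cytotoxicity.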

[8] = BSK_3C_VCAM1: BioMAP Diversity Plus: 3C Assay for Vascular cell adhesion molecule 1 (VCAM1) Biomarker Activity (AID 2282999); conditions: BioMAP 3C HUVEC, VCAM1 ELISA, cytokine-stimulated; actives raise or lower the signal
Summary of the method: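 Endothelial cells from human umbilical vein are treated with test chemical. At 24 h, VCAM-1 is measured by ELISA, and responses in either direction are fitted relative to DMSO.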

[9] = BSK_4H_Eotaxin3: BioMAP Diversity Plus: 4H Assay for Eotaxin 3 Biomarker Activity (AID 2283000); conditions: primary human endothelial cells (HUVEC); actives raise or lower the signal;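 for outcome: CCL26 protein level quantified by ELISA in parallel with SRB cytotoxicity check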
Summary of the method: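 Endothelial primary cells (human umbilical vein) exposed to compound for 24 h. ELISA detection of Eotaxin-3.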

[10] = target: human Peroxisome Proliferator-activated Receptor delta (PPARd), PPARD (gene 5467) (UniProt Q03181); assay: ATG_PPARd_TRANS: Attagene TRANS-FACTORIAL HepG2 Assay for human Peroxisome Proliferator-activated Receptor delta (PPARd) (AID 2283002; active = hit-call score of the fitted dose curve at least 0.9, where 1 is the maximum)
Chain of human Peroxisome Proliferator-activated Receptor delta (PPARd), PPARD (gene 5467) (Q03181 whole entry, looked up, the tested form may be a part): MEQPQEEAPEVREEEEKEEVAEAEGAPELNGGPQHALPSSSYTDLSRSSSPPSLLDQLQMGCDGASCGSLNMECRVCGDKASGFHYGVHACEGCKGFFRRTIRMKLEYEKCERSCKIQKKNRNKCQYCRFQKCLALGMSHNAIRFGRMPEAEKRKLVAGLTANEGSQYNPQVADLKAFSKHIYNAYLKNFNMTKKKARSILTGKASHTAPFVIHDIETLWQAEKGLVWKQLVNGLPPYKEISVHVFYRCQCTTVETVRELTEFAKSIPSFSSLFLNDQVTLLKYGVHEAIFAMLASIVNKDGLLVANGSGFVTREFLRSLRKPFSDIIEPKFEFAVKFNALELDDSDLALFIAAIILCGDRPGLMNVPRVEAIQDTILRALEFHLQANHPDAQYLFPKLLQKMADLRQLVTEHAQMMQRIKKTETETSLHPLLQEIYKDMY
Summary of the method: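 Read-out is induced reporter mRNA, quantified by RT-PCR with fluorescent labelling and capillary electrophoresis after 24 h dosing. Cells are HepG2 transiently carrying multiple GAL4-UAS reporter units driven by exogenous NR-GAL4 chimeras; DMSO serves as baseline.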

[11] = read-out: Intercellular Adhesion Molecule 1 (ICAM1), ICAM1 (gene 3383); assay: BSK_3C_ICAM1: BioMAP Diversity Plus: 3C Assay for Intercellular Adhesion Molecule 1 (ICAM1) Biomarker Activity (AID 2283003); conditions: primary human endothelial cells (HUVEC); actives raise or lower the signal
Summary of the method: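 Human vascular endothelial primary cells, 3C conditions, 24 h treatment. ICAM-1 by ELISA.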

[12] = target: human Retinoic Acid Receptor beta (RARb), RARB (gene 5915) (UniProt P10826); assay: ATG_RARb_TRANS: Attagene TRANS-FACTORIAL HepG2 Assay for human Retinoic Acid Receptor beta (AID 2283004; active = hit-call score of the fitted dose curve at least 0.9, where 1 is the maximum)
Chain of human Retinoic Acid Receptor beta (RARb), RARB (gene 5915) (P10826 whole entry, looked up, the tested form may be a part): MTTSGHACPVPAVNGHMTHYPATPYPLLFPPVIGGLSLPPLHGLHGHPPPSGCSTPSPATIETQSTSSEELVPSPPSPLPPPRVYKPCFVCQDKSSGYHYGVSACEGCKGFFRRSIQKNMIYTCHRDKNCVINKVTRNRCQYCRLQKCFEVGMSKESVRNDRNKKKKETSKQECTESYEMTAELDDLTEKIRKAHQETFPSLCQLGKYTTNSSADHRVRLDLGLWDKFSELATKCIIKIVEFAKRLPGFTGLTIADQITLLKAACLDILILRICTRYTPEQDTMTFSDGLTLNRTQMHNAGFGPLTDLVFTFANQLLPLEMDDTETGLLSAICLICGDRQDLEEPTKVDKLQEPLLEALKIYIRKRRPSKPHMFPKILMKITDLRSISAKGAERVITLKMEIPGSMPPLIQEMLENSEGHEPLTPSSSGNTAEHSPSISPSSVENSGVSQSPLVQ
Summary of the method: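 HepG2, transient MRTU transfection, NR–Gal4 chimera, 24 h treatment; RT-PCR plus CE fluorescence detection of reporter mRNA; gain of signal vs DMSO.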

[13] = target: Retinoic acid receptor alpha (Homo sapiens) (UniProt P10276); assay: ATG_RARa_TRANS: Attagene TRANS-FACTORIAL HepG2 Assay for human Retinoic Acid Receptor alpha (RARa) (AID 2283005; active = hit-call score of the fitted dose curve at least 0.9, where 1 is the maximum)
Chain of Retinoic acid receptor alpha (Homo sapiens) (P10276 whole entry, looked up, the tested form may be a part): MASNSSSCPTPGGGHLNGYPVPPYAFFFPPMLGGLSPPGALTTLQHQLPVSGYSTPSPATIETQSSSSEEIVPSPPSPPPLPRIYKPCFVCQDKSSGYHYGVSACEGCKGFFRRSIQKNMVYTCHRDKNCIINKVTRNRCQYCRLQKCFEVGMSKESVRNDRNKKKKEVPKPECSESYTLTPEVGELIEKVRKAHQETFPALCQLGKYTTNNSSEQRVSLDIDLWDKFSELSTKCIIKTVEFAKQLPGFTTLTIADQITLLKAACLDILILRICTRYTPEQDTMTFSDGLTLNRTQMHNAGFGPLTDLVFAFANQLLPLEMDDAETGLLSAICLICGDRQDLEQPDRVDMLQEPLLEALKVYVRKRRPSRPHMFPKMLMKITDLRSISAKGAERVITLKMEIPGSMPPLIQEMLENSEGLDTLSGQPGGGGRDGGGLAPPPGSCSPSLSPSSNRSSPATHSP
Summary of the method: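 Reporter transcripts, measured by RT-PCR with fluorescent labeling and capillary electrophoresis after 24 h dosing, reflect activity of an exogenous human RARa–GAL4 fusion in transiently transfected HepG2. Fitted for increase relative to DMSO.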

[14] = BSK_3C_Proliferation: Cell Proliferation Assessment in the BioMAP Diversity Plus: 3C Assay (AID 2283006); conditions: primary human endothelial cells (HUVEC);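 for AC50: potency may reflect either rise or fall in cell number versus DMSO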
Summary of the method: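 Proliferation of human vascular endothelial primary cells after 48 h dosing, quantified as SRB-stained protein at 560 nm relative to DMSO.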

[15] = target: Nuclear receptor subfamily 1 group I member 2 (Homo sapiens) (UniProt O75469); assay: ATG_PXR_TRANS: Attagene TRANS-FACTORIAL HepG2 Assay for human Pregnane X Receptor (PXR) (AID 2283008; active = hit-call score of the fitted dose curve at least 0.9, where 1 is the maximum)
Chain of Nuclear receptor subfamily 1 group I member 2 (Homo sapiens) (O75469 whole entry, looked up, the tested form may be a part): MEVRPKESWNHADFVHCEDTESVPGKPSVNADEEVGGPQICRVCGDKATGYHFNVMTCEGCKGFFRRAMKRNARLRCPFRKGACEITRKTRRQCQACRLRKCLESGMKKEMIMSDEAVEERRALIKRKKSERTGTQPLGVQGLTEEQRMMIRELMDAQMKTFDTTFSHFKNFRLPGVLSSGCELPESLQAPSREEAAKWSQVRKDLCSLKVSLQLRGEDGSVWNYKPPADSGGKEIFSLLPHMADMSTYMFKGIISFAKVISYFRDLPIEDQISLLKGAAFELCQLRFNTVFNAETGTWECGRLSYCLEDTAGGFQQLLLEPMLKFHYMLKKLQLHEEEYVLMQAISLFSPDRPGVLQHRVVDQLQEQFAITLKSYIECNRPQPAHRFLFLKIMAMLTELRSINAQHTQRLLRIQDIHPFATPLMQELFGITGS
Summary of the method: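 HepG2 cells transiently transfected with multiple reporter units, here a PXR-GAL4 chimera driving a GAL4-UAS reporter; 24 h compound exposure. Reporter mRNA measured by RT-PCR, FAM labelling and capillary electrophoresis; gain of signal fitted against DMSO baseline.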

[16] = target: human Retinoic Acid Receptor gamma (RARg), RARG (gene 5916) (UniProt P13631); assay: ATG_RARg_TRANS: Attagene TRANS-FACTORIAL HepG2 Assay for human Retinoic Acid Receptor gamma (RARg) (AID 2283009; active = hit-call score of the fitted dose curve at least 0.9, where 1 is the maximum)
Chain of human Retinoic Acid Receptor gamma (RARg), RARG (gene 5916) (P13631 whole entry, looked up, the tested form may be a part): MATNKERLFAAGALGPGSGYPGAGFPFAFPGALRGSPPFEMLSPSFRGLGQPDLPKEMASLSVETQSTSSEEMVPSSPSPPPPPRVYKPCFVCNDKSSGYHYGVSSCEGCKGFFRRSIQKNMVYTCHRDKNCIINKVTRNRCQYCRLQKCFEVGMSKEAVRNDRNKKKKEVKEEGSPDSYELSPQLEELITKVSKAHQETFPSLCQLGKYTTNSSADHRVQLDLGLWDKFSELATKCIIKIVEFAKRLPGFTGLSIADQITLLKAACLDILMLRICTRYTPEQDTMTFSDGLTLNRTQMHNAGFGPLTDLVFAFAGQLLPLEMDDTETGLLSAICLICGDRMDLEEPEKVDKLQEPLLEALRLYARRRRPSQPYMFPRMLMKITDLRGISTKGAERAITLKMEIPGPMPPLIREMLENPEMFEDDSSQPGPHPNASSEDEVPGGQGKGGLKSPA
Summary of the method: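 HepG2, RARg-GAL4 TRANS system, 24 h exposure; reporter mRNA by RT-PCR + CE fluorescence; increase over DMSO.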

[17] = target: human RAR-related Orphan Receptor gamma (RORg), RORC (gene 6097) (UniProt P51449); assay: ATG_RORg_TRANS: Attagene TRANS-FACTORIAL HepG2 Assay for human RAR-related Orphan Receptor gamma (RORg) (AID 2283011; active = hit-call score of the fitted dose curve at least 0.9, where 1 is the maximum;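 for AC50: potency for induction of reporter transcripts above DMSO so activators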)
Chain of human RAR-related Orphan Receptor gamma (RORg), RORC (gene 6097) (P51449 whole entry, looked up, the tested form may be a part): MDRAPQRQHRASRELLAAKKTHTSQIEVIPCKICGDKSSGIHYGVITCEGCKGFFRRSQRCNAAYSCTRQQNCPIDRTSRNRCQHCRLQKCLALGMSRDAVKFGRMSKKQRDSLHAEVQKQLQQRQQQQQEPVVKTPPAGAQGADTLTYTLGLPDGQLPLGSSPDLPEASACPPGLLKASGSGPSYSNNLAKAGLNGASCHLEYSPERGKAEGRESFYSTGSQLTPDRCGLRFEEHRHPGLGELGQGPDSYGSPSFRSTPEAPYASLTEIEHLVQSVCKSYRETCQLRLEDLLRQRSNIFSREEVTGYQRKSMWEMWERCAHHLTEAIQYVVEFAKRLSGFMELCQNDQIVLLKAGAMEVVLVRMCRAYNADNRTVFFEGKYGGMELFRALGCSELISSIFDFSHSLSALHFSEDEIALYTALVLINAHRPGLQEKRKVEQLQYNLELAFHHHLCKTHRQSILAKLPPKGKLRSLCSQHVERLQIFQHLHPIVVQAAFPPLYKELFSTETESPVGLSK
Summary of the method: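 Activity is scored as increase in GAL4-UAS reporter mRNA over DMSO, detected by fluorescent RT-PCR and capillary electrophoresis in HepG2 cells transiently expressing a RORg-Gal4 chimera, 24 h after dosing.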

[18] = target: human Peroxisome Proliferator-activated Receptor alpha (PPARa), PPARA (gene 5465) (UniProt Q07869); assay: ATG_PPARa_TRANS: Attagene TRANS-FACTORIAL HepG2 Assay for human Peroxisome Proliferator-activated Receptor alpha (PPARa) (AID 2283001; active = hit-call score of the fitted dose curve at least 0.9, where 1 is the maximum)
Chain of human Peroxisome Proliferator-activated Receptor alpha (PPARa), PPARA (gene 5465) (Q07869 whole entry, looked up, the tested form may be a part): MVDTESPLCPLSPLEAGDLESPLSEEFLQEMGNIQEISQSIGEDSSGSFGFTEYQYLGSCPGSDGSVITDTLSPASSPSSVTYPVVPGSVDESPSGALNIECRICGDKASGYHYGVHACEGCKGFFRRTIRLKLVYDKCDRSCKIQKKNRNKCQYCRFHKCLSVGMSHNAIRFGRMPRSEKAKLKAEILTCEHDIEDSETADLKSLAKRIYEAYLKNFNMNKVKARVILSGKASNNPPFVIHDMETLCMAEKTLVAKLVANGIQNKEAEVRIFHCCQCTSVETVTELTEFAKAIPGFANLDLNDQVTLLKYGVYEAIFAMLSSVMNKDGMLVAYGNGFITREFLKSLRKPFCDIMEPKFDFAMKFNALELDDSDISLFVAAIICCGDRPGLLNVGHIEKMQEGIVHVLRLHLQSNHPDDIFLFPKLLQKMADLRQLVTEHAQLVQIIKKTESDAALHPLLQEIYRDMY
Summary of the method: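 Reporter transcripts from GAL4-UAS units in transfected HepG2 were quantified 24 h after dosing. Detection used reverse transcription, PCR, fluorescent primer extension and capillary electrophoresis, with DMSO as baseline.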

[19] = target: Peroxisome proliferator-activated receptor gamma (Homo sapiens) (UniProt P37231); assay: ATG_PPARg_TRANS: Attagene TRANS-FACTORIAL HepG2 Assay for human Peroxisome Proliferator-activated Receptor-gamma (PPARg) (AID 2283007; active = hit-call score of the fitted dose curve at least 0.9, where 1 is the maximum)
Chain of Peroxisome proliferator-activated receptor gamma (Homo sapiens) (P37231 whole entry, looked up): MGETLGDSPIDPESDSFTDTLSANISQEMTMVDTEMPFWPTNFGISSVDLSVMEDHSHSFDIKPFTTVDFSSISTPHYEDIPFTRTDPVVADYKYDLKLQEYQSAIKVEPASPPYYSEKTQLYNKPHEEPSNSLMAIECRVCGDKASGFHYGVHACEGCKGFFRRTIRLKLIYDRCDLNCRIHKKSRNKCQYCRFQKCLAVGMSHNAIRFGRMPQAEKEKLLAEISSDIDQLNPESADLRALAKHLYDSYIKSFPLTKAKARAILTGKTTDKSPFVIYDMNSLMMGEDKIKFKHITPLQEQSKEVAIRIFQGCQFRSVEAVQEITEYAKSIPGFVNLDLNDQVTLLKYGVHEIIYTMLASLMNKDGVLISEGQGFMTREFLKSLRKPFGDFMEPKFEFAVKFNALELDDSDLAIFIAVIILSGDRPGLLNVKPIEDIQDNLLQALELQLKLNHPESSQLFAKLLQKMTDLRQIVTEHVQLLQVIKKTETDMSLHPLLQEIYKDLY
Summary of the method: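 Twenty-four hours after chemical dosing of transiently transfected HepG2 cells, isolated RNA was converted to cDNA, reporter sequences amplified and 6-FAM-labelled, then HpaI-digested and analysed by capillary electrophoresis. Signal increase against DMSO was fitted.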

[20] = target: human RAR-related Orphan Receptor beta (RORb), RORB (gene 6096) (UniProt Q92753); assay: ATG_RORb_TRANS: Attagene TRANS-FACTORIAL HepG2 Assay for human RAR-related Orphan Receptor beta (RORb) (AID 2283010; active = hit-call score of the fitted dose curve at least 0.9, where 1 is the maximum)
Summary of the method: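 In this TRANS-format test, human HepG2 cells express chimeric NR-Gal4 fusion proteins driving GAL4-UAS reporters. After 24 h dosing, reporter transcripts are measured by fluorescent RT-PCR/capillary electrophoresis, with DMSO as negative control.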

For `CCN(CC)C(=O)N(CC)CC`, the outcome [1] was “inactive”, the outcome [2] was “inactive” and the outcome [3] was “inactive”. For the same compound, the outcome [4] was “inactive”, the outcome [5] was “inactive” and the outcome [6] was “inactive”. For the same compound, the outcome [7] was “inactive”, the outcome [8] was “inactive” and the outcome [9] was “inactive”. The outcome [10] was “inactive”, the outcome [11] was “inactive” and the outcome [12] was “inactive”. For the same compound, the outcome [13] was “inactive”, the outcome [14] was “inactive” and the outcome [15] was “inactive”. For the same compound, the outcome [16] was “inactive” and the outcome [17] was “inactive”.

For `CCCCCCCC(=O)OCC(O)CO` (stereo not drawn), the outcome [1] was “inactive”, the outcome [2] was “inactive” and the outcome [3] was “inactive”. The outcome [4] was “inactive”, the outcome [5] was “inactive” and the outcome [18] was “inactive”. For the same compound, the outcome [10] was “inactive”, the outcome [13] was “inactive” and the outcome [19] was “inactive”. For the same compound, the outcome [15] was “inactive” and the outcome [16] was “inactive”.

With `CC(C)CCCCCCCCCCCCCCC(=O)O` the outcome [1] was “inactive”, the outcome [2] was “inactive” and the outcome [3] was “inactive”. The outcome [4] was “inactive”, the outcome [5] was “inactive” and the outcome [18] was “inactive”. For the same compound, the outcome [10] was “inactive”, the outcome [13] was “inactive” and the AC50 [19] was 30.2 µM (active). For the same compound, the outcome [15] was “inactive”, the outcome [20] was “inactive” and the outcome [17] was “inactive”.

With `C=Cc1ccncc1` the outcome [1] was “inactive”, the AC50 [2] was 61.5 µM (active) and the AC50 [3] was 25.1 µM (active). The AC50 [4] was 26.8 µM (active), the outcome [5] was “inactive” and the outcome [18] was “inactive”. For the same compound, the AC50 [10] was 25.6 µM (active), the outcome [13] was “inactive” and the AC50 [19] was 77.4 µM (active). For the same compound, the outcome [15] was “inactive” and the AC50 [17] was 60.2 µM (active).

In the case of `Clc1cc(Cl)c(-c2c(Cl)c(Cl)cc(Cl)c2Cl)cc1Cl`, the outcome [1] is reported as “inactive”, the outcome [2] is reported as “inactive” and the AC50 [3] is reported as 26.7 µM (active). For the same compound, the outcome [4] was “inactive”, the outcome [5] was “inactive” and the AC50 [6] was 10 µM (active). The AC50 [7] was 17.1 µM (active), the AC50 [8] was 12.9 µM (active) and the AC50 [9] was 12.5 µM (active). The outcome [10] was “inactive”, the outcome [11] was “inactive” and the AC50 [14] was 16.7 µM (active). The outcome [19] was “inactive” and the AC50 [15] was 4.6 µM (active).

In the case of `Cc1ncc[nH]1`, the outcome [1] is reported as “inactive”, the outcome [2] is reported as “inactive” and the outcome [3] is reported as “inactive”. The outcome [4] was “inactive”, the outcome [5] was “inactive” and the outcome [18] was “inactive”. For the same compound, the outcome [10] was “inactive”, the outcome [19] was “inactive” and the outcome [15] was “inactive”.

In the case of `CS(=O)(=O)c1ccc(C2=C(c3ccccc3)C(=O)OC2)cc1`, the outcome [1] is reported as “inactive”, the outcome [2] is reported as “inactive” and the outcome [3] is reported as “inactive”. For the same compound, the outcome [4] was “inactive”, the outcome [5] was “inactive” and the outcome [6] was “inactive”. The outcome [7] was “inactive”, the outcome [8] was “inactive” and the outcome [9] was “inactive”. For the same compound, the outcome [11] was “inactive”, the outcome [12] was “inactive” and the outcome [14] was “inactive”. The outcome [19] was “inactive” and the outcome [15] was “inactive”.

With `CC(=O)C1(C)CC2=C(CCCC2(C)C)CC1C` (stereo not drawn) the outcome [1] was “inactive”, the AC50 [2] was 121 µM (active) and the AC50 [3] was 93.6 µM (active). The AC50 [4] was 61.1 µM (active), the AC50 [5] was 144 µM (active) and the AC50 [6] was 7.62 µM (active). For the same compound, the AC50 [7] was 8.27 µM (active), the AC50 [8] was 11 µM (active) and the AC50 [9] was 9.74 µM (active). For the same compound, the AC50 [11] was 12.8 µM (active), the AC50 [14] was 6.69 µM (active) and the AC50 [19] was 100 µM (active). For the same compound, the AC50 [15] was 9.83 µM (active) and the outcome [17] was “inactive”.

With `c1ccc(Oc2ccccc2)cc1` the outcome [1] was “inactive”, the outcome [2] was “inactive” and the outcome [3] was “inactive”. The outcome [4] was “inactive”, the outcome [5] was “inactive” and the AC50 [6] was 30.7 µM (active). The AC50 [7] was 30.6 µM (active), the AC50 [8] was 30.7 µM (active) and the AC50 [9] was 31.5 µM (active). The outcome [18] was “inactive”, the outcome [10] was “inactive” and the AC50 [11] was 32.2 µM (active). For the same compound, the outcome [12] was “inactive”, the AC50 [14] was 31.2 µM (active) and the outcome [15] was “inactive”. The outcome [17] was “inactive”.
